# Laboratory results: publication PMC4336329 (PLoS ONE, 2015)
# In all, about 310,000 compounds went through this assay and about 14,000 (4.5%) showed an effect of 50% or more. The effect is printed as a negative number. Many of the other results were omitted from the sample, so strong results are more common in it than they were.
# Biological target: human ether-à-go-go-related gene (hERG) potassium channel (human, UniProt Q12809)
# Assay: primary screen, population patch clamp on CHO cells stably expressing hERG; higher = less effect of the substance
# 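Note: peak tail current of the secondary pulse compared with the same well before compound.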
# human ether-à-go-go-related gene (hERG) potassium channel, sequence (Q12809 whole entry, looked up): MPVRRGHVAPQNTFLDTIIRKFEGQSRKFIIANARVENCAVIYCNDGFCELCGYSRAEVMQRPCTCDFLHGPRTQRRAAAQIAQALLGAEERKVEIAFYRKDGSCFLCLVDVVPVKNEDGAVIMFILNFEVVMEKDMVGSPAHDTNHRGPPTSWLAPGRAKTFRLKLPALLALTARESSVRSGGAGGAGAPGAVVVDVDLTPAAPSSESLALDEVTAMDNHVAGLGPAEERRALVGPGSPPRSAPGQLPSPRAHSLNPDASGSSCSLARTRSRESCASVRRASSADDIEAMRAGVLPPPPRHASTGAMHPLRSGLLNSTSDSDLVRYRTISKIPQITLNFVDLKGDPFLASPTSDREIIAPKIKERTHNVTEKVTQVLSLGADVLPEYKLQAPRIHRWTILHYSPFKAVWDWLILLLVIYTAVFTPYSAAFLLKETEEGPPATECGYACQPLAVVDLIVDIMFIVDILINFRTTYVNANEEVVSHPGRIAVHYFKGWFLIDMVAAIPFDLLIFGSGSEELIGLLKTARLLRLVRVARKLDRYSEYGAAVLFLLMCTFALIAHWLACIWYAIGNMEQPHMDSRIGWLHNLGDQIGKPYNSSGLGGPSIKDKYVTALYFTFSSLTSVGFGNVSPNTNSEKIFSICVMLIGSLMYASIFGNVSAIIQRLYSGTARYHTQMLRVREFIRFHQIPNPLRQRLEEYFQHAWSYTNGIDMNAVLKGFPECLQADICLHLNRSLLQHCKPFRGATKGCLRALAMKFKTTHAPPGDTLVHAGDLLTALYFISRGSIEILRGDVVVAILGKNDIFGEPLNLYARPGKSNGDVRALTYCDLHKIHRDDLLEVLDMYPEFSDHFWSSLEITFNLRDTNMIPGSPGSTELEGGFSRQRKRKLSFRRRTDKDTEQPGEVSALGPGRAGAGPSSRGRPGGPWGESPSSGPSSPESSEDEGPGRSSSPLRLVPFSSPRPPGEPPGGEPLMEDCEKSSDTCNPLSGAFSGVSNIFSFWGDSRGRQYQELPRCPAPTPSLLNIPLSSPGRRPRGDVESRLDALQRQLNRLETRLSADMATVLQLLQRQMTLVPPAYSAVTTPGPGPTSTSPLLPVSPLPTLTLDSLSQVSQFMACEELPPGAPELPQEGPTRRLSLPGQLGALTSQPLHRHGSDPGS
row,SMILES,"hERG current change (%, negative = inhibition) at 10uM"
1,C=CCNCC(O)COc1ccc(C(C)=O)cc1OC.O=C(O)C(=O)O (centres unmarked),-6.16%
2,Cc1cc(C)cc(Oc2ccc(N)cc2)c1,-15.1%
3,O=C(N1CCOCC1)N1CCC(c2nc(-c3ccc(S(=O)(=O)N4CCOCC4)cc3)no2)CC1,-2.07%
4,CN(C(=O)COC(=O)c1ccccc1Nc1ccccc1)C1CCS(=O)(=O)C1 (centres unmarked),-41.4%
5,CCOC(=O)N1CCC(N2Cc3cccc(C(=O)Nc4cccc(F)c4)c3C2=O)CC1,-72.1%
6,CSc1nc(N)nc(SCCS(=O)(=O)c2ccc(Cl)cc2)c1C#N,-3.5%
7,O=C(COC(=O)c1ccccc1NC(=O)c1ccco1)NC1CCS(=O)(=O)C1 (centres unmarked),-2.03%
8,O=C(N=C1c2ccccc2CN1c1ccccc1)c1cccc([N+](=O)[O-])c1,-1.72%
9,CC(=O)c1sc(NC(=O)CCS(=O)(=O)c2ccccc2)nc1C,8.51%
10,CC(=O)Oc1ccc(NC(=O)Cc2ccccc2)cc1,24.9%
11,Cc1cc(NC(=O)CN2C(=O)NC(C)(c3ccc(Cl)cc3)C2=O)no1 (centres unmarked),39.2%
12,CCOC(=O)c1sc(-c2ccccc2)cc1NC(=O)CSc1nnnn1C,-1.13%
13,COc1ccc(Cl)cc1C(=O)N1CCN=C1SC,21.3%
14,O=c1c2ccccc2nc(/C=C/c2ccc(O)cc2)n1CCc1ccccc1,-17.3%
15,Cc1ccc(S(=O)(=O)NCCC(=O)N2CCN(S(=O)(=O)c3ccccc3)CC2)cc1C,-16.6%
16,O=C1CC(c2cccc(Cl)c2)CC(O)=C1C=NC1CCCC1 (centres unmarked),-59.8%
17,C/C(=N/NC(=O)CNC(=O)Cc1ccc(Cl)cc1)c1ccco1,4.04%
18,Cc1ccc(CNc2oc(COc3ccccc3Cl)nc2C#N)cc1,13.2%
19,C=CCc1ccc(OCC(O)CN2CCCCC2)c(OC)c1 (centres unmarked),-54.8%

row,SMILES,"hERG current change (%, negative = inhibition) at 10uM"
1,Cn1c(=O)c([N+](=O)[O-])c(NCC2CCCO2)c2ccccc21 (centres unmarked),0.511%
2,COc1ccc(C(=O)N2C(=S)NC(=O)/C2=C\c2ccc(C)cc2)cc1,-2.42%
3,CN(C)CCNc1c2c(nc3ccccc13)CCC2,-0.291%
4,CCN1CCCC1CN(Cc1cc2ccc(C)c(C)c2[nH]c1=O)C(=O)Nc1ccccc1OC (centres unmarked),-63.3%
5,COc1ccc(NC(=S)NC2CC3CCCC(C2)N3C2CC2)cc1 (centres unmarked),-41.3%
6,Cc1ccc(Cn2c(=N)c(C(=O)NCC3CCCO3)cc3c(=O)n4cccc(C)c4nc32)cc1 (centres unmarked),-81.5%
7,O=C(c1ccco1)N1CCN(Cc2c(F)cccc2Cl)CC1,-9.87%
8,Cn1nnnc1SCc1cc(=O)[nH]c2ccccc12,2.31%
9,c1coc(CNc2nc(-c3cccs3)cs2)c1,-9.83%
10,CCc1ccc(NCc2ccc(OC)c(Cn3ccnc3)c2)cc1,-10.5%
11,O=S(=O)(c1ccc(Cl)nc1)N1CCCCC1,-1.17%
12,CCn1c(SCC(=O)Nc2oc(C)c3c(C)n[nH]c(=O)c23)nc2sc(C)c(C)c2c1=O,-61.7%
13,CCOc1ccc(-c2nc(C#N)c(N3CCN(CC)CC3)o2)cc1,-47.3%
14,Cc1ccccc1C(=O)c1cccn1CC(=O)NCCCN1CCCCC1,-41.9%
15,NC(=O)C(c1ccccc1)c1ncc(C(F)(F)F)cc1Cl (centres unmarked),4.88%
16,COCC(C)N1CCC(n2nccc2NC(=O)CCCc2ccccc2)CC1 (centres unmarked),-15.2%
17,Cc1ccc(Nc2cc(C)nc(N3CCOCC3)n2)cc1,6.18%
18,COc1ccccc1C(O)P(=O)(OCC(C)C)c1ccc(N(C)C)cc1 (centres unmarked),-0.204%
19,COCCNC(=O)c1ccccc1NS(=O)(=O)c1ccc(Br)s1,0.678%

row,SMILES,"hERG current change (%, negative = inhibition) at 10uM"
1,NC1=NC[C@H](Cc2ccccc2)N1CCc1cccc(F)c1,6.16%
2,Oc1ccc(-c2nnc(SCc3ccccc3)o2)cc1,-8.15%
3,COc1ccc2cc(C(=O)OC(C)C)sc(=O)c2c1OC,2.45%
4,CC(CS(=O)(=O)c1ccc2c(c1)NC(=O)CS2)C(=O)N1CCN(c2cccc(Cl)c2)CC1 (centres unmarked),-52.1%
5,Cc1cc(C)c(C(=O)N2CCCC(N3CCN(c4cccc(C(F)(F)F)c4)CC3)C2)o1 (centres unmarked),-52.1%
6,COc1ccc(C(CCNCc2ccc(N(C)C)cc2)c2ccccc2OC)cc1 (centres unmarked),-71.1%
7,CN1CCN(C(=O)C2(NC(=O)NCc3ccccc3)CCCCC2)CC1,13.2%
8,COc1ccc(N=c2cc(-c3ccc(OC)cc3)oc3ccccc23)cc1,4.41%
9,NCC(O)COCCC12CC3CC(CC(C3)C1)C2 (centres unmarked),-1.48%
10,COC(=O)C1C(O)=C(C=NCc2ccccc2)C(=O)CC1(C)C (centres unmarked),-5.13%
11,CCCCn1c(N2CCC(Cc3ccccc3)CC2)nc2c1c(=O)[nH]c(=O)n2C,-49.4%
12,O=[N+]([O-])c1cc(CN2CCC(O)CC2)ccc1Cl,9.08%
13,CCCNC(=S)NC1CC2CCCC(C1)N2CC(C)C.Cl (centres unmarked),13.1%
14,CCOC(=O)c1cnn(CCOC(=O)c2ccccc2F)c1NC(=O)c1ccccc1F,-15.6%
15,CC(CN1CCC(n2nccc2NC(=O)CCCc2ccccc2)CC1)c1ccccc1 (centres unmarked),-51.9%
16,CCOC(=O)c1c(NC(C)=O)sc2c(O)cccc12,2.36%
17,OCCC1CN(Cc2ccc(F)cc2Cl)CCN1CCc1ccccc1 (centres unmarked),-67.4%
18,O=C(/C=C/c1cccc([N+](=O)[O-])c1)Nn1c(-c2ccccc2F)nc2ccccc2c1=O,-23.1%
